Results on ten molecules are retold here after publication PMC5540273 (PLoS ONE, 2017).

What all share (details): concentration: 1 μM, replicates: in singlicate; n = 1
Assay [1] relates to INSR.
The subject of assay [2] is IRAK1.
Assay [3] relates to IRAK3.
The test system of assay [4] is IRAK4.
The test system of assay [5] is ITK.
The subject of assay [6] is JAK1(JH1domain-catalytic).
For assay [7], the system named is JAK1(JH2domain-pseudokinase).
The subject of assay [8] is JAK2(JH1domain-catalytic).
For assay [9], the system named is JAK3(JH1domain-catalytic).
Assay [10] relates to T1, JNK1.
T1 construct: gene MAPK8

Assay [11] relates to T2, JNK2.
T2 construct: gene MAPK9

In assay [12] the test system is T3, JNK3.
T3 construct: gene MAPK10

Assay [13] deals with KIT-autoinhibited.
Assay [14] relates to KIT.
Assay [15] has as its system LATS1.
Assay [16] relates to LATS2.
Assay [17] concerns LCK.
Assay [18] relates to LIMK1.
Assay [19] relates to LIMK2.
Assay [20] relates to T4, LKB1.
T4 construct: gene STK11
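Note: KINOMEscan kinase panel screen.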

As to `O=C(Nc1ccc2c(c1)OCO2)NC1CCN(c2ccnc(NCc3ccc(F)cc3)n2)CC1` [GSK1379859], the “%Inh” value in [1] is on record as 45%; in [2] it was 0%; in [3], 0%; in assay [4], 0%; in [5] it was 0%; in assay [6] it was 7%. Also, the “%Inh” value in [7], in [8], in [9], in assay [10], in assay [11] and in assay [12] was 0% in each case. Also, the “%Inh” value turned out to be 0% in [13]; 2% in assay [14]; 0% in assay [15]; 0% in assay [16]; 14% in assay [17]; 0% in assay [18]. For the same molecule, the figures for the “%Inh” value in assay [19] and in assay [20] were 21% and 6%, respectively.

`COc1ccc(Nc2nccc(N3CCC(NS(=O)(=O)c4ccc(NC(C)=O)cc4)C3)n2)cc1` (centres unmarked) [GSK1379729]: the “%Inh” value in assay [1] worked out at 4%; in assay [2], 0%; in assay [3], 17%; in assay [4] it was 57%; in [5] it was 19%; in [6] it was 66%. Moreover, the “%Inh” value in [7] was 0%; in assay [8], 95.6%; in [9], 5%; in [10], 20%; in assay [11], 0%; in assay [12] it was 0%. Moreover, the “%Inh” value in assay [13] is recorded as 0%; in assay [14], 9%; in [15], 0%; in [16], 0%; in assay [17], 23%; in [18], 14%. The “%Inh” value in [19] is given as 10%; in assay [20], 0%.

As for `COc1cc2ncn(-c3cc(OCc4ccncc4)c(C(N)=O)s3)c2cc1OC` [GSK336313], the “%Inh” value in assay [1] was 1%; in assay [2], 8%; in assay [3], 0%; in assay [4], 0%; in assay [5] it was 4%; in assay [6] it was 6%. For the same molecule, the “%Inh” value in assay [7] was determined as 0%; in [8], 0%; in assay [9] it was 0%; in [10], 0%; in assay [11] it was 12%; in assay [12], 1%. In addition, the “%Inh” value came to 0% in assay [13]; 18% in [14]; 0% in [15]; 8% in [16]; 30% in assay [17]; 2% in assay [18]. Further, the “%Inh” value in assay [19] worked out at 18%; in [20] it was 0%.

Consider `COc1cc(OC)cc(-c2cc3cnc(N)nc3nc2NC(=O)NC(C)(C)C)c1`, for which the “%Inh” value in [1], in assay [2], in assay [3], in assay [4], in [5] and in assay [6] was 0% throughout. Besides, the “%Inh” value in assay [7], in assay [8], in assay [9], in assay [10], in [11] and in assay [12] was 0% each time. Further, the “%Inh” value in [13] was 0%; in assay [14], 0%; in [15] it was 0%; in assay [16], 34%; in [17] it was 0%; in assay [18], 0%. Further, the “%Inh” value in [19] and in assay [20] was 0% each time.

Regarding `COc1ccc(-n2cnc3c(N)ncnc32)cc1` [SKF-97236], the “%Inh” value in assay [1] was found to be 52%; in [2], 0%; in [3], 12%; in [4], 7%; in [5], 7%; in assay [6] it was 5%. In addition, the “%Inh” value in assay [7] was determined as 68%; in assay [8], 31%; in assay [9] it was 27%; in [10], 12%; in assay [11], 0%; in assay [12] it was 0%. Also, the “%Inh” value in assay [13] amounted to 2%; in assay [14], 94.2%; in [15], 25%; in [16], 34%; in assay [17] it was 31%; in assay [18], 2%. The “%Inh” value in [19] and in assay [20] was 0% each time.

Take `CCn1c(-c2nonc2N)nc2ccccc21` [SB-693162/GW549034]: the “%Inh” value in [1] is on record as 17%; in assay [2] it was 0%; in assay [3] it was 0%; in [4], 48%; in assay [5], 0%; in [6] it was 8%. The “%Inh” value was 0% in assay [7]; 0% in [8]; 0% in assay [9]; 78% in [10]; 57% in assay [11]; 62% in assay [12]. In addition, the “%Inh” value in assay [13] is on record as 26%; in assay [14] it was 0%; in assay [15], 0%; in [16] it was 82%; in assay [17], 12%; in assay [18] it was 0%. Moreover, the “%Inh” value in assay [19] and in assay [20] was 0% in each case.

`Cc1cccc(-c2cc(-c3c[nH]nc3-c3ccccn3)ccn2)c1` [GW679395]: the “%Inh” value was 1% in assay [1]; 34% in assay [2]; 1% in [3]; 18% in assay [4]; 4% in [5]; 5% in assay [6]. For the same molecule, the “%Inh” value in assay [7] is 0%; in [8], 8%; in [9], 0%; in assay [10], 56%; in [11], 66%; in [12] it was 73%. Moreover, the “%Inh” value in assay [13] is reported as 0%; in [14], 35%; in [15] it was 0%; in [16], 3%; in [17], 78%; in assay [18] it was 0%. Also, the “%Inh” value in [19] amounted to 13%; in assay [20], 0%.

Turning to `Nc1nc(N)c2nc(-c3ccccc3)[nH]c2n1` [SKF-12778], the “%Inh” value in [1] was 0%; in assay [2], 34%; in assay [3], 0%; in assay [4] it was 3%; in [5] it was 8%; in assay [6], 11%. The “%Inh” value was determined as 84% in assay [7]; 50% in [8]; 39% in [9]; 20% in [10]; 14% in assay [11]; 8% in assay [12]. The “%Inh” value in assay [13] is 5%; in [14], 21%; in [15] it was 0%; in [16], 0%; in assay [17] it was 19%; in assay [18] it was 0%. For the same molecule, the “%Inh” value in assay [19] stood at 3%; in [20], 0%.

Regarding `COc1ccc(-c2cc3c(C)nc(N)nc3n([C@H]3CC[C@H](OCCO)CC3)c2=O)cn1`, the “%Inh” value in assay [1] turned out to be 24%; in assay [2], 4%; in [3], 19%; in [4], 3%; in assay [5] it was 0%; in assay [6], 0%. In addition, the “%Inh” value was found to be 22% in assay [7]; 0% in assay [8]; 0% in assay [9]; 0% in assay [10]; 0% in assay [11]; 0% in assay [12]. Further, the “%Inh” value worked out at 0% in [13]; 7% in assay [14]; 26% in [15]; 11% in [16]; 0% in assay [17]; 13% in assay [18]. For the same molecule, the “%Inh” value in [19] came out at 0%; in [20] it was 40%.

On to `O=c1cc(N2CCOCC2)nc2n(Cc3ccc(F)c(Cl)c3)ccn12` [GSK2297099], for which the “%Inh” value in assay [1] came out at 23%; in [2], 10%; in [3], 0%; in assay [4], 16%; in [5] it was 1%; in assay [6], 19%. For the same molecule, the “%Inh” value in [7] was determined as 0%; in assay [8] it was 100%; in assay [9], 0%; in assay [10], 21%; in assay [11], 8%; in assay [12], 5%. The “%Inh” value in assay [13] is 0%; in [14], 9%; in assay [15], 4%; in [16], 0%; in assay [17], 0%; in assay [18], 7%. Moreover, the “%Inh” value was 6% in assay [19] and 0% in [20].
